According to the supplement of paper PMC13380429:

Tested on: Vero E6 infected with SARS-CoV-2
Test: inhibition of SARS-CoV-2 cytopathic effect; higher = more antiviral protection, active = above 15
Settings: 48 h

Measured: inhibition of SARS-CoV-2 cytopathic effect

Cn1c(=O)c2c(ncn2CC2OCCO2)n(C)c1=O [doxofylline]
inactive: 1 nM -0.49% | 8.33 nM -2.41% | 100 nM -0.01% | 833.33 nM -1.59% | 10000 nM -0.77%

OC[C@H]1O[C@@H](O[C@@H]2[C@@H](CO)OC(O)(CO)[C@H]2O)[C@H](O)[C@@H](O)[C@H]1O (mixture of isomers) [lactulose]
inactive: 1 nM 1.11% | 8.33 nM 0.23% | 100 nM -0.45% | 833.33 nM -1.79% | 10000 nM 1.61%

CCN(CC)CCNC(=O)c1cc(Br)c(N)cc1OC [bromopride]
inactive: 1 nM -3.41% | 8.33 nM -1.83% | 100 nM -0.25% | 833.33 nM -3.5% | 10000 nM -1.74%

Cc1ccc(Cl)cc1N(CC(=O)Nc1c(F)cccc1F)S(C)(=O)=O
inactive: 1 nM 2.5% | 8.33 nM -2.01% | 100 nM -1.24% | 833.33 nM 0.27% | 10000 nM -0.21%

COc1ccc(C(=O)/C(Cc2cc(OC)c(OC)c(OC)c2)=C(\C(=O)O)c2ccc3c(c2)OCO3)cc1
active: 10000 nM 17.8%
inactive: 1 nM -2.66% | 8.33 nM -0.48% | 100 nM -0.33% | 833.33 nM 1.73%

CC(Cc1ccc(O)cc1)NCC(O)c1cc(O)cc(O)c1 (stereo not given) [fenoterol]
inactive: 1 nM 2.01% | 8.33 nM 0.82% | 100 nM 2.19% | 833.33 nM 2.52% | 10000 nM 0.86%

NC(=O)c1ccc(N(C(N)=O)c2c(F)cccc2F)nc1-c1ccc(F)cc1F
inactive: 1 nM -0.41% | 8.33 nM -1.25% | 100 nM -4.38% | 833.33 nM -0.33% | 10000 nM -1.52%

COc1cc2ncnc(Oc3cccc(NC(=O)Nc4cc(C(C)(C)C(F)(F)F)on4)c3)c2cc1OC
inactive: 1 nM -0.44% | 8.33 nM 0.69% | 100 nM 2.72% | 833.33 nM -0.98% | 10000 nM -6.45%

N#Cc1ccc(Oc2ccc3c(c2)COB3O)cc1 [crisaborole]
inactive: 1 nM 0.74% | 8.33 nM 0.97% | 100 nM 1.46% | 833.33 nM -0.75% | 10000 nM 4.65%

Cc1nc(Nc2ccc(F)cc2)nc(N2CCc3ccccc3C2C)c1C (stereo not given) [revaprazan]
inactive: 1 nM 0.41% | 8.33 nM 1.64% | 100 nM 2.31% | 833.33 nM 1.17% | 10000 nM 1.72%

CCc1nn(CCCN2CCN(c3cccc(Cl)c3)CC2)c(=O)n1CCOc1ccccc1 [nefazodone]
inactive: 1 nM -0.85% | 8.33 nM 0.31% | 100 nM -12.7% | 833.33 nM 0.6% | 10000 nM -2.21%

Cn1ncc(Cl)c1-c1cc(C(=O)N[C@H](CN)Cc2cccc(F)c2)sc1Cl
inactive: 1 nM 0.2% | 8.33 nM -1.05% | 100 nM -0.95% | 833.33 nM -0.24% | 10000 nM -2.44%

CN1CCN(CCc2ccc(Cl)c(Cl)c2)CC1
inactive: 1 nM 0.05% | 8.33 nM 3.18% | 100 nM -0.38% | 833.33 nM 0.92% | 10000 nM -1.14%

Cc1cc(Nc2cc(N3CCN(C)CC3)nc(Sc3ccc(NC(=O)C4CC4)cc3)n2)n[nH]1 [tozasertib]
inactive: 1 nM -0.96% | 8.33 nM -0.86% | 100 nM -0.22% | 833.33 nM 0.2% | 10000 nM -4.18%

O=C1c2ccccc2C(=O)C1c1ccccc1 [phenindione]
inactive: 1 nM -1.88% | 8.33 nM -1.11% | 100 nM -1.06% | 833.33 nM -1.97% | 10000 nM -3.42%

CCCC(CCC)C(=O)NCC(N)=O [valrocemide]
inactive: 1 nM 0.41% | 8.33 nM 1.83% | 100 nM 2.6% | 833.33 nM 0.66% | 10000 nM 3.56%

COc1ccc(NC(=O)c2ccc(-c3ccc(-c4noc(C)n4)cc3C)cc2)cc1N1CCN(C)CC1
inactive: 1 nM 4.92% | 8.33 nM 6.46% | 100 nM 0.49% | 833.33 nM -1.73%
active: 10000 nM 36.7%

CC(=O)N(CC(O)CN(C(C)=O)c1c(I)c(C(=O)NCC(O)CO)c(I)c(C(=O)NCC(O)CO)c1I)c1c(I)c(C(=O)NCC(O)CO)c(I)c(C(=O)NCC(O)CO)c1I (stereo not given) [iodixanol]
inactive: 1 nM -1.14% | 8.33 nM 3.23% | 100 nM 2.34% | 833.33 nM -0.66% | 10000 nM -1.88%
